Records with an inconclusive call do not appear. Activity calls are given as the source filed them. Unless noted, calls follow the shape of the dose curve; as a rule, active = well fitted curve in the direction sought with a large enough effect in the repeat runs; inconclusive = weak or mixed curves; inactive = no such curve, though single readings can be large; an effect the other way counts as inactive or inconclusive.
What was measured:
[1] = A CellTox Green Cytotoxicity Assay to monitor cytotoxicity in HepG2 cells - 8 hour (AID 1224890); also: nearly all actives have a fitted effect of over 45% in size
Outline: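 HepG2, 600 cells/well premixed w/ CellTox Green; 5 h settle, 37 C/5% CO2; pintool cpd add (DMSO); 37 C, 40 h; fluorescence read at 0, 8, 16, 24, 32, 40 h.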

[2] = qHTS assay to identify small molecule antagonists of the androgen receptor (AR) signaling pathway using the MDA cell line in the presence of 0.5 nM R1881 - cell viability counter screen (AID 1259242); also: nearly all actives have a fitted effect of over 45% in size
Outline: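 Live-cell protease fluorescence, CellTiter-Fluor, 30 min at 37C. Cells: MDA-kb2, 3,000/well, preincubated 5 hr. Compounds plus 0.5 nM R1881 final, 16 hr, 37C, 0% CO2.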

[3] = molecular target: Androgen receptor (Homo sapiens) (UniProt P10275); assay: qHTS assay to identify small molecule antagonists of the androgen receptor (AR) signaling pathway using the MDA cell line in the presence of 0.5 nM R1881 (AID 1259243); also: nearly all actives have a fitted effect of over 50% in size
Androgen receptor (Homo sapiens), sequence (P10275 whole entry, looked up): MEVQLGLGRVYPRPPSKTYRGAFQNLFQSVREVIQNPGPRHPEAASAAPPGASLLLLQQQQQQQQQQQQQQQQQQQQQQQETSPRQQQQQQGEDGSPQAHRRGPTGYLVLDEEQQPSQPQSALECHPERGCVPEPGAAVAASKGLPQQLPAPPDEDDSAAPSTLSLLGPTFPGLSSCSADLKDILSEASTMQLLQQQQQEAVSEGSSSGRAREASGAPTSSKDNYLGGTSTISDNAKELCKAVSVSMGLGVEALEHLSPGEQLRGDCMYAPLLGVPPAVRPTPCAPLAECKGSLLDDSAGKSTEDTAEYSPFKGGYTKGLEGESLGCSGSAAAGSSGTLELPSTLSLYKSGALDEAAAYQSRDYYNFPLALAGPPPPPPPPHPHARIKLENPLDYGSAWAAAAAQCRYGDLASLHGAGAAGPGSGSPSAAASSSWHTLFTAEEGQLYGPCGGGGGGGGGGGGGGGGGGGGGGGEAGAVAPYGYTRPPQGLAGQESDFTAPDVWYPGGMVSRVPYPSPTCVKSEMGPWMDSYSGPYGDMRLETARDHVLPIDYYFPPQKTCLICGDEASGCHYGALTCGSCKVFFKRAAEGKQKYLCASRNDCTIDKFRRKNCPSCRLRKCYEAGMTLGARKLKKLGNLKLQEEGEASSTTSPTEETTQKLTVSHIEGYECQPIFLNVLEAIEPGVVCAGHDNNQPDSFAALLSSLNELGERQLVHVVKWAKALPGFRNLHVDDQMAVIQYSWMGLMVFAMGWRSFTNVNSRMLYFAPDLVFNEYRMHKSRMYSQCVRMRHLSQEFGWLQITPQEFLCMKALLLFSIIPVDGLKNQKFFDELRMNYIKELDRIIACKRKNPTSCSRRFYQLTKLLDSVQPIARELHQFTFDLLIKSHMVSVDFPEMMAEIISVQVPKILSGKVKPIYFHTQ
Outline: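 MDA-kb2, MMTV-luc (AR/GR elements); 3,000 cells/well; cpd + 0.5 nM R1881 final; 16 hr 37C, 0% CO2; ONE-Glo 30 min RT; luminescence.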

[4] = molecular target: Estrogen receptor (Homo sapiens) (UniProt P03372); assay: qHTS assay to identify small molecule antagonists of the estrogen receptor alpha (ER-alpha) signaling pathway using the BG1 cell line in the presence of 0.1 nM 17-beta-estradiol (AID 1259244); also: nearly all actives have a fitted effect of over 50% in size
Estrogen receptor (Homo sapiens), sequence (P03372 whole entry, looked up): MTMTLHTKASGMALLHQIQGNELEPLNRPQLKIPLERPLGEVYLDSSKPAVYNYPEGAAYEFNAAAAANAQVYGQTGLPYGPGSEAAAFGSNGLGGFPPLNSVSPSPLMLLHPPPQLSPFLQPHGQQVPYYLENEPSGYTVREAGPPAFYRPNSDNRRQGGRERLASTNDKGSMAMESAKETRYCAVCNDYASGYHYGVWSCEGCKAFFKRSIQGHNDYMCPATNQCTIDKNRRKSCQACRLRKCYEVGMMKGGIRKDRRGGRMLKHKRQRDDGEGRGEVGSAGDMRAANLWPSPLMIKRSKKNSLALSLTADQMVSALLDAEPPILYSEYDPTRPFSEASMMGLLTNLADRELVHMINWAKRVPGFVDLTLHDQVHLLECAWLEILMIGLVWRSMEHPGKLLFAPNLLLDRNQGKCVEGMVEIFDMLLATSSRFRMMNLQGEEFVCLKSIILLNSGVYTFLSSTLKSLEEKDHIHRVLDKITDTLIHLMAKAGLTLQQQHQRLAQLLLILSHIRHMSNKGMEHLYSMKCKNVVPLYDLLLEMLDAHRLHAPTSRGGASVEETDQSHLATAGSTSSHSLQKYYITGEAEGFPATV
Outline: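 Luminescence after ONE-Glo (30 min, room temperature) measured ERE-luciferase activity in VM7Luc4E2 cells treated 22 h with compound and 0.1 nM final 17beta-estradiol as stimulator.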

[5] = qHTS assay to identify small molecule HDAC inhibitors (AID 1259364);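 also: wild-type HCT-116 cells with endogenous class I/II HDAC activity; top concentration of the series differs between compounds; nearly all actives have a fitted effect of over 45% in size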
Outline: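 HCT-116 (wild type), 1,500 cells/well, overnight; compound 2 hr 37C 5% CO2; HDAC-Glo I/II reagent 30 min RT; luminescence readout.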

[6] = qHTS assay to identify small molecule HDAC inhibitors - cell viability counter screen (AID 1259365); also: series mostly up to about 92 µM; nearly all actives have a fitted effect of over 50% in size
Outline: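 Viability readout: CellTiter-Glo luminescence. Wild-type HCT-116 cells, 2hr compound treatment following overnight attachment at 37 C.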

[7] = qHTS assay to identify small molecule agonists of the sonic hedgehog signaling (Shh) pathway - cell viability counter screen (AID 1259366); also: nearly all actives have a fitted effect of over 50% in size
Outline: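 Viability measured fluorometrically (CellTiter-Fluor, 1hr, 37C) in 3T3 Gli1-Luc reporter cells after 23hr compound exposure within a 24hr incubation at 37C/5% CO2.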

[8] = qHTS assay to identify small molecule antagonists of the sonic hedgehog signaling (Shh) pathway - cell viability counter screen (AID 1259367); also: nearly all actives have a fitted effect of over 55% in size
Outline: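 Cytotoxicity was assessed in parallel with Shh reporter activity by measuring live-cell protease fluorescence (CellTiter-Fluor) in NIH/3T3 cells stably carrying Gli1-Luc, treated with compound under conditioned medium stimulation for 23 hr plus 1 hr reagent incubation.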

[9] = qHTS assay to identify small molecule agonists of the sonic hedgehog signaling (Shh) pathway (AID 1259368; calls by dose curve;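 also: NIH/3T3-derived 3T3Gli1-Luc cells carrying a stable Gli1-driven firefly luciferase reporter; series mostly up to about 92 µM; nearly all actives have a fitted effect of over 15% in size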)
Outline: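 Read-out: firefly luciferase luminescence from a Gli1 response element reporter stably integrated in NIH/3T3-derived 3T3Gli1-Luc cells, measured 30 min at room temperature after reagent addition. Compound exposure lasted 24 hr at 37 C, 5% CO2.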

[10] = qHTS assay to identify small molecule antagonists of the sonic hedgehog signaling (Shh) pathway (AID 1259369; calls by dose curve; also: nearly all actives have a fitted effect of over 45% in size; also: potency is read from the fitted curve at half-maximal effect)
Outline: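 Luminescence readout: firefly Luc under Gli1 response element in 3T3Gli1-Luc cells (NIH/3T3 clone). Antagonist mode, stimulation by conditioned medium; compound exposure 24hr at 37 C, 5% CO2.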

[11] = qHTS assay to identify small molecule agonists of the estrogen receptor beta (ER-beta) signaling pathway - cell viability counter screen (AID 1259380); also: nearly all actives have a fitted effect of over 30% in size
Outline: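 Luminescence read-out (CellTiter-Glo, 30 min, room temp) taken in the same wells as the beta-lactamase reporter assay; ER-beta-UAS-bla HEK293T cells exposed to DMSO-dissolved compounds for 16 hr at 37C in 2% charcoal-stripped FBS medium.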

[12] = molecular target: Androgen receptor (Homo sapiens) (UniProt P10275); assay: qHTS assay to identify small molecule agonists of the androgen receptor (AR) signaling pathway in the presence of an antagonist (AID 1259381; calls by dose curve; also: nearly all actives have a fitted effect of over 15% in size)
Outline: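 Luciferase read-out (ONE-Glo, 30min room temperature) in MDA-kb2 MMTV-reporter cells; agonist mode run in presence of AR antagonist nilutamide, 3.0uM final. Compounds tested as 15-point series, 16hr exposure at 37C, 0% CO2.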

[13] = qHTS assay to identify small molecule antagonists of the estrogen receptor beta (ER-beta) signaling pathway - cell viability counter screen (AID 1259382); also: series mostly up to about 92 µM; nearly all actives have a fitted effect of over 55% in size
Outline: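 Luminescent ATP read-out (CellTiter-Glo, 30 min, RT) taken in the same wells as the bla reporter assay. HEK293T ER-beta-UAS-bla cells in 2% charcoal-stripped FBS were exposed to compounds with 1nM E2 for 16 hr at 37C.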

[14] = molecular target: Estrogen receptor (Homo sapiens) (UniProt P03372); assay: qHTS assay to identify small molecule agonists of the estrogen receptor alpha (ER-alpha) signaling pathway in the presence of an antagonist (AID 1259383; calls by dose curve; also: top concentration of the series differs between compounds; nearly all actives have a fitted effect of over 15% in size)
Outline: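 Luciferase luminescence (ONE-Glo, 30min at room temperature) measured in VM7Luc4E2 cells after 22hr compound exposure at 15 concentrations, with 10.0nM ICI-182,780 final present; cells express endogenous ER-alpha and carry four EREs upstream of luciferase.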

[15] = qHTS assay to identify small molecule antagonists of the estrogen receptor alpha (ER-alpha) signaling pathway using the BG1 cell line in the presence of 0.1 nM 17-beta-estradiol - cell viability counter screen (AID 1259241); also: nearly all actives have a fitted effect of over 40% in size
Outline: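 The cell line endogenously expresses full-length ER-alpha and carries four EREs driving luciferase. Cells are cultured 5 days hormone-free, treated 22 hr with compounds and 0.1 nM estradiol, then viability is read by fluorescence.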

[16] = qHTS assay to identify small molecule phospholipidosis (PLD) inducers (AID 1259344; active = well fitted curve in the direction sought with a large enough effect; an effect the other way counts as inactive or inconclusive)
Outline: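 Cells (HepG2, 900 per well) attach for 4 h, receive LipidTOX Red and compound together, incubate 24 h at 37 C, are fixed 30 min with paraformaldehyde/Hoechst, then imaged at one site per well.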

[17] = molecular target: Estrogen receptor beta (Homo sapiens) (UniProt Q92731); assay: qHTS assay to identify small molecule agonists of the estrogen receptor beta (ER-beta) signaling pathway (AID 1259377; active = well fitted activation curve with a large enough effect in the signal ratio in the repeat runs, not every such curve was filed as active; the % refers to the signal ratio)
Estrogen receptor beta (Homo sapiens), sequence (Q92731 whole entry, looked up): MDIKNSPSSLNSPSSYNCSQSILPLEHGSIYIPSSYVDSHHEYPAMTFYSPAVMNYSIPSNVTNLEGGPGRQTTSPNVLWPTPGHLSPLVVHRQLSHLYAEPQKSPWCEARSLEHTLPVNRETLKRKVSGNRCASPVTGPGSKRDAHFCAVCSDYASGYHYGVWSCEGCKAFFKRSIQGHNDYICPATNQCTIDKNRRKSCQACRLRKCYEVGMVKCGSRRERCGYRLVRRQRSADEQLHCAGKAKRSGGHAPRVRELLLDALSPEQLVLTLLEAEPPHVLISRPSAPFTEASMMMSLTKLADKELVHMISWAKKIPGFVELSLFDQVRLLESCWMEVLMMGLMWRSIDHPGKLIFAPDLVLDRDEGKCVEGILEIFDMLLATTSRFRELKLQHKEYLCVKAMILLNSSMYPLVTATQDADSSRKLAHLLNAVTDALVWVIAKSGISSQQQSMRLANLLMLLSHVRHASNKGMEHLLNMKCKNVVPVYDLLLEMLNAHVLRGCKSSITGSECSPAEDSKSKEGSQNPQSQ
Outline: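 A UAS-controlled beta-lactamase reporter in ER-beta-UAS-bla HEK293T cells reports receptor activation. Compounds act for 16 hr at 37C in 2% charcoal-stripped serum, and a FRET substrate is read by fluorescence after 2 hours.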

[18] = molecular target: Estrogen receptor beta (Homo sapiens) (UniProt Q92731); assay: qHTS assay to identify small molecule antagonists of the estrogen receptor beta (ER-beta) signaling pathway (AID 1259378; active = well fitted inhibition curve with a large enough effect in the signal ratio in the repeat runs, not every such curve was filed as active; the % refers to the signal ratio)
Outline: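 ER-beta-UAS-bla HEK293T (GripTite) cells in 2% charcoal-stripped FBS medium were preincubated 6 hr at 37C, dosed with compound, then stimulated with 1 nM E2 (final) for 16 hr; beta-lactamase reporter read by B/G FRET fluorescence after 2 hr substrate loading.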

[19] = qHTS assay to identify small molecule agonists of the androgen receptor (AR) signaling pathway in the presence of an antagonist - cell viability counter screen (AID 1259379);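 also: MDA-kb2 human breast cancer cells carrying an MMTV luciferase reporter; series mostly up to about 92 µM; nearly all actives have a fitted effect of over 25% in size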
Outline: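 Viability counter screen: CellTiter-Fluor fluorescence, measured in the same wells as the luciferase read-out. MDA-kb2 cells, 3,000/well, with nilutamide at 3.0uM final and compounds at 15 concentrations, 16 hr at 37C, 0% CO2.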

[20] = qHTS assay to identify small molecule agonists or antagonists of the thyroid stimulating hormone receptor (TSHR) signaling pathway - wild type cell line counter screen (AID 1259384; calls by dose curve)
Outline: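 Wild-type HEK293 cells were plated 18 h at 37 C/5% CO2, pin-dosed with compound plus Ro20-1724 medium, held 30 min at room temperature, then given cAMP-d2 and anti-cAMP-cryptate; fluorescence was read after 1 h. Fifteen concentrations, triplicate.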
% is scaled to controls: 0 for no effect and ±100 for the full control effect.

Nc1ccc2cc(S(=O)(=O)O)cc(O)c2c1
inactive: outcome [1] | outcome [2] | Potency [3] | Potency [4] | Potency [5] | outcome [6] | Potency [7] | Potency [8] | outcome [9] | Potency [10] | Potency [11] | Potency [12] | outcome [13] | outcome [14]

Nc1ccc(S(=O)(=O)Nc2ccc(Cl)nn2)cc1
inactive: Potency [15] | outcome [2] | Potency [3] | Potency [4] | outcome [16] | Potency [5] | outcome [6] | Potency [7] | Potency [8] | outcome [9] | Potency [17] | outcome [18] | Potency [19] | Potency [11] | outcome [13] | outcome [14]

O=C(OCc1ccccc1)C(=O)OCc1ccccc1
inactive: Potency [15] | outcome [2] | Potency [3] | Potency [4] | Potency [5] | outcome [6] | Potency [7] | Potency [8] | outcome [9] | Potency [10] | Potency [17] | outcome [18] | Potency [19] | Potency [11] | Potency [12] | outcome [13] | outcome [20]

CCCC/C=C/C=C\C=O
inactive: outcome [1] | outcome [2] | Potency [3] | Potency [4] | Potency [5] | outcome [6] | Potency [7] | Potency [8] | outcome [9] | Potency [17] | Potency [19] | outcome [13] | outcome [20]

OC[C@H](Cc1cccc(O)c1)[C@H](CO)Cc1cccc(O)c1
inactive: outcome [1] | outcome [2] | Potency [5] | outcome [6] | Potency [7] | outcome [9] | Potency [19]
active: Potency [10] 62.6 µM

CC(N)C(=O)OC(C)(C)Cc1ccc(Cl)cc1 (stereo not drawn)
inactive: outcome [1] | outcome [2] | Potency [4] | Potency [5] | outcome [6] | Potency [7] | Potency [8] | outcome [9] | Potency [10] | Potency [17] | outcome [18] | Potency [19] | Potency [11] | outcome [13] | outcome [20]

O=C1CC(c2ccc(Cl)cc2)CC(=O)N1
inactive: outcome [1] | outcome [2] | Potency [4] | Potency [5] | outcome [6] | Potency [7] | Potency [8] | outcome [9] | Potency [10] | Potency [17] | outcome [18] | Potency [19] | Potency [11] | outcome [13] | outcome [20]

CCCCCCCC/C=C\CCCCCCCC(=O)OCCCC
inactive: cytotoxicity increase [1] -0.525% [at 15.8 µM] | viability change, negative = cytotoxic [2] -4.19% [at 19 µM] | activity change, negative = inhibition [4] -2.58% [at 19 µM] | activity change, negative = inhibition [5] 2.78% [at 19 µM] | activity change, negative = cytotoxicity [6] -0.686% [at 19 µM] | viability change, negative = cytotoxic [7] -5.96% [at 19 µM] | viability change, negative = cytotoxic [8] 1.8% [at 19 µM] | activity change [9] -0.497% [at 18.9 µM] | activity change, negative = inhibition [10] 17.1% [at 19 µM] | activation [17] -0.0077% [at 19 µM] | activity, negative = inhibition [18] 0.587% [at 19 µM] | activity change, negative = cytotoxicity [19] 0.614% [at 19 µM] | activity change, negative = cytotoxicity [11] -6.74% [at 19 µM] | activity change, negative = cytotoxicity [13] -4.71% [at 19 µM] | cAMP activity change [20] -3.23% [at 18.9 µM]

Reference: PubChem BioAssay (Tox21)
